Test results from PubChem BioAssay AID504725 (Broad Institute, 2011).
Results with a measured potency or affinity are listed apart. Active and inactive are the calls of the source. No rule for the calls is given here.

Each compound was assayed against KSHV LANA C-terminal domain (residues 932-1162) binding to LBS DNA (UniProt O40947) (assay: KSHV LANA DNA-binding disruption – biochemical, fluorescence polarization, cherry-picked samples, dose response (AID 504725)). Settings: MBP-C-LANA / FAM-LBS DNA fluorescence polarization, percent change from plate compound-well median; series mostly up to 35 µM.

outcome, inactive:
COc1ccccc1CNC(=O)C(=O)NCC1CCCN1S(=O)(=O)c1cccs1 (stereo not drawn)
COc1cc(OC)cc(-c2c(-c3ccsc3)c3cc(Br)ccc3n2C)c1
CC1Cc2ccccc2N1C(=O)CCS(=O)(=O)c1cccs1 (stereo not drawn)
CCN(Cc1ccccc1)S(=O)(=O)c1cc2[nH]c(=O)c(=O)[nH]c2cc1C
CCNc1nc(NC(C)C)nc(NS(=O)(=O)c2ccc(N)cc2)n1
COc1ccc(-c2n[nH]c(=S)n2-c2ccc(C)cc2)cc1
NNC(=S)Nc1ccc(S(=O)(=O)N2CCOCC2)cc1
CC(C(=O)Nc1ccccc1)N1C(=O)c2ccccc2C1=O (stereo not drawn)
CCOC(=O)c1sc(NC(=O)CSC(=S)N2CCN(C)CC2)nc1C
CCN(CC(=O)Nc1c(F)cccc1F)C(=O)CCCc1cccs1
CCn1c(CN2CCCCC2)nc2cc(S(=O)(=O)N3CCCCC3)ccc21
COc1ccc(-c2cnc3n2CCCCC3)cc1
COc1cccc(/C=N/NC(=O)C(=O)NCc2cccnc2)c1O
C=CCNC(=O)c1cn(CC)c2cc(N3CCN(C(=O)c4ccco4)CC3)c(F)cc2c1=O
COc1ccc(CCNC(=O)CNC(=O)Cn2ccc3ccccc3c2=O)cc1OC
CC(=O)N/C(=N\OCc1ccc(Br)cc1)c1nonc1NC(C)=O
CC(C)(C)OC(=O)C[C@@H]1C/C=C\C[C@H](CC(=O)N(CCO)Cc2ccccc2)C(=O)N[C@@H](c2ccccc2)COC1=O
Cc1ccc(OCC(=O)NC(=S)Nc2cccc(NC(=O)c3ccc(Cl)cc3Cl)c2)cc1
CCCOc1ccc(C=Nc2ccc(OC)c(S(=O)(=O)N3CCOCC3)c2)c(O)c1
O=C(Nc1cc(Cl)ccc1-n1cncn1)c1cccs1
CCC(C)[C@H](NC(=O)[C@@H]1Cc2ccccc2CN1)C(=O)Nc1ccc2c(c1)OCO2 (stereo partly drawn)
Cc1ccc(NC(=O)CN(C)C(=O)c2nn(C)c(=O)c3ccccc23)cc1
CN(C)c1ccc(/C=C/C(=O)c2ccc(O)cc2)cc1[N+](=O)[O-]
O=C(Cn1ncc(N2CCCC2)c(Cl)c1=O)c1ccc(Cl)cc1
NNc1nc(-c2ccccc2)cs1
CN1CCc2c(sc(NC(=O)c3ccc4ccccc4c3)c2C(N)=O)C1
Cc1cc(NC(=O)CCC(=O)N(CCC(C)C)C(C(=O)NC2CCCC2)c2cccnc2)no1 (stereo not drawn)
O=C1c2cccc3c(N4CCCCC4)ccc(c23)C(=O)N1c1cccc(O)c1
CCCN(CCC)C(=O)C1c2ccccc2Oc2ccccc21
O=c1c2cc(O)c(O)cc2oc2cc(O)c(C3OC(CO)C(O)C(O)C3O)c(O)c12 (stereo not drawn)
CSC(=NS(=O)(=O)c1ccc(N)cc1)NS(=O)(=O)c1cccs1
Cc1cccnc1NC1(C(F)(F)F)N=C2SCCN2C1=O (stereo not drawn)
O=C(CN1C(=O)NC2(CCCC2)C1=O)Nc1ccccc1-c1ccccc1
O=C(c1coc(=O)c(Br)c1)N1CCCc2ccccc21
CCN(C(=O)COC(=O)CCCOc1ccc(Cl)cc1C)c1c(N)n(Cc2ccccc2)c(=O)[nH]c1=O
Cc1[nH][nH]c(=O)c1C(c1ccc(-c2ccc(Cl)c(C(=O)O)c2)o1)c1c(C)[nH][nH]c1=O
CC(C)Cn1c(N)c(C(=O)CSc2nnc(-c3ccco3)n2C)c(=O)n(C)c1=O
CCc1noc(C)c1C(=O)NCCc1c[nH]c2ccccc12
